PBM binding z-score data for 40 sequences are collected here from the supplement of paper PMC6555819.

The test system of the first test is LXRa homodimer (NR concentration 270 nM). Briefly: PBM binding z-score (relative to random genomic background probes); higher = stronger binding; sequences stand for … in GC…GCGATTGACAGCGTAGAATGAAGG
Summed up: (§1)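 Binding z-scores were set against random background probes. The data came from custom Agilent 4×180K protein-binding microarrays carrying double-stranded probes with 34-nt variable regions, incubated 1 h with ligand-free nuclear receptor dimers. Partner-specific antibodies detected binding, and scanned fluorescence was regression-normalized.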
AATACAGGGTCATCGTAGGCCAGAGAACGCACAG came in with a PBM binding z-score of 2.11.
For CCGACTGGGGCATAAGGTTACGATAAGCCAGCCC, the PBM binding z-score is -0.328.
CGTCCAAGGTCAGAGAGGTAAGTGAATGCCGAGT yielded a PBM binding z-score of 0.174.
The sequence TCGAGTAGGTTACCAATGGGGCGTTCAGCTTTCT showed a PBM binding z-score of -0.684.
Sequence CCTCCTGGGCCAAAGGTCATTGATTCCAATGCTC showed a PBM binding z-score of 3.68.
In turn, GCGACTGGGGCATCAGGAGGTTACCATAACTTAA came in with a PBM binding z-score of 0.0698.
For the sequence CCTATTAGTTGACCATAAGGGCAACGGAAGCTCG, the PBM binding z-score amounted to 0.454.
Turning to CAAACTAGGTCAACGGAAGGTCAAAGTCCGCATG, the PBM binding z-score turned out to be 5.99.
Consider ACTATTAGTTGAGACGCGGGCAACCGATAGGTTG, for which the PBM binding z-score was -0.325.
For the sequence ACTAGTTAGTCAGCTGAGGTCACACACAATTCGG, the PBM binding z-score came to 2.52.
ATCGAAAGGTCGAAGGTGAATATACCCACCCGAA gave a PBM binding z-score of 0.547.
Same read-out and setting: next, ATATCTAGGTTAGCTGGGGTCATTCAGACTAGGC: 3.33; TCTTGTAGATCAAGCAGGTTAAGAAGGCCTGAGT: -0.218; CCAGACAGGTTAAAGGTAACTCAGTCTGGTACGC: 0.195.
The same measure, in the same setting: for TCTTGTAGATCAAAGGTTAAGTAAGCCGAAGCCT the value was 0.244; for TCTGCAAGGTCAGTTGGTCAGCTAACGAGCTGCC, -0.037.
On the same count and under the same terms, for TTACCAAGGTGAAGGTCGCTGATCCCTCTGTAGA the value was -0.243; for ACTTACGGGGCAACGAGGTTATAGCACGCGTATA, -0.335; for TCTGCTAGGTCAACGATGGTCAGCCAATCTGCTA, -0.0342.
On to ATCTCTACGTAACCAAGTTCAGTGAATGCCGAAC, for which the PBM binding z-score was determined as 0.728.
GCTATTAGTTGAAAGGGCATCCGAATGATTCTCG had a PBM binding z-score of 0.00348.
Sequence CGAACTAGGTCGTTGACAGGACAGTGAATAGTAA returned a PBM binding z-score of -0.251.
As to TCATATAGGTAACAGGTGAAAGTCGGTGTGGTAA, the PBM binding z-score was 0.422.
In the case of AGAATGAGGTTACCAAAGATCAGGGACACGCTTG, the PBM binding z-score was -0.0151.
Sequence CGAACTAGGTCAAGGACAGTGCATCTCCGCACGC yielded a PBM binding z-score of 0.582.
On to CCTACTGGGCCATCTGGTCATTGATATCAACGTT, for which the PBM binding z-score was -0.126.
Still for that read-out and setting: next, CGTCCAAGGTCAAAGGAGGTCAGTGAAGACAGAT: 4.18; ACTAGCAGGCCAAGTTTGGGTGACTCAAACAAAG: -0.818; CAAACTAGGTCACCGGAAGGTCAAAATCCGCATG: 4.45.
CCTGCTAGGTCAATGGTCAACTAAAGCAGCTCGC gave a PBM binding z-score of -0.236.
As to CCAGACAGGTGAGAAGGTATCTCAGCCTCGATTA, the PBM binding z-score turned out to be 0.0657.
In the case of TCTAGCAAGCCAGAGGGTCACTCAAGAGGTACGG, the PBM binding z-score is -0.557.
Consider CGTCCAAGGTCAGAGAGCTCAGTGAATGCCGAGT, for which the PBM binding z-score is -0.139.
The same measure, in the same setting: for CGTCCAAGGTCAAGGTCAGCGAAAGAGACTCGAA the value was 1.11.
CCTACTCGGCCATTCAGAGGTCATTGATCATATG: the PBM binding z-score turned out to be 7.45.
For the sequence TCGAATAGGTTACCAATGGGGCATTCAGCTTTCT, the PBM binding z-score is -0.377.
Still for that read-out and setting: for ATCGAGAGGTCGAAGGTGAGTATACCCACCCGAA the value was -0.396.
CCTTGCAGGCCAGGGTCACTCAAGCATTTCGCTT gave a PBM binding z-score of -0.569.
Regarding TCGCGTAGGTTAGTCGGGGCATTCAGCCAACATA, the PBM binding z-score was -0.337.
AGGATGAGGTTACCAAAGATCAGGGAAACGCTTG returned a PBM binding z-score of 0.206.

The next test has as its system LXRb:RXRa (NR concentration 270 nM, RXRa partner concentration 90 nM). Described as above. In outline:
as §1
In turn, AATACAGGGTCATCGTAGGCCAGAGAACGCACAG returned a PBM binding z-score of 4.8.
Turning to CCGACTGGGGCATAAGGTTACGATAAGCCAGCCC, the PBM binding z-score turned out to be 0.815.
Same read-out and setting: next, CGTCCAAGGTCAGAGAGGTAAGTGAATGCCGAGT: 2.39; TCGAGTAGGTTACCAATGGGGCGTTCAGCTTTCT: 0.47; CCTCCTGGGCCAAAGGTCATTGATTCCAATGCTC: 4.79.
Consider GCGACTGGGGCATCAGGAGGTTACCATAACTTAA, for which the PBM binding z-score was 0.842.
Sequence CCTATTAGTTGACCATAAGGGCAACGGAAGCTCG came in with a PBM binding z-score of 0.234.
Sequence CAAACTAGGTCAACGGAAGGTCAAAGTCCGCATG had a PBM binding z-score of 5.09.
Sequence ACTATTAGTTGAGACGCGGGCAACCGATAGGTTG showed a PBM binding z-score of -0.488.
ACTAGTTAGTCAGCTGAGGTCACACACAATTCGG gave a PBM binding z-score of 3.72.
ATCGAAAGGTCGAAGGTGAATATACCCACCCGAA showed a PBM binding z-score of 3.42.
Take ATATCTAGGTTAGCTGGGGTCATTCAGACTAGGC: the PBM binding z-score is 4.64.
The same measure, in the same setting: for TCTTGTAGATCAAGCAGGTTAAGAAGGCCTGAGT the value was 0.226.
In turn, CCAGACAGGTTAAAGGTAACTCAGTCTGGTACGC displayed a PBM binding z-score of 1.63.
As to TCTTGTAGATCAAAGGTTAAGTAAGCCGAAGCCT, the PBM binding z-score came to 2.28.
Still for that read-out and setting: for TCTGCAAGGTCAGTTGGTCAGCTAACGAGCTGCC the value was 2.09; for TTACCAAGGTGAAGGTCGCTGATCCCTCTGTAGA, 0.689.
Consider ACTTACGGGGCAACGAGGTTATAGCACGCGTATA, for which the PBM binding z-score was 1.73.
Take TCTGCTAGGTCAACGATGGTCAGCCAATCTGCTA: the PBM binding z-score was 1.57.
ATCTCTACGTAACCAAGTTCAGTGAATGCCGAAC: the PBM binding z-score was found to be 0.389.
The sequence GCTATTAGTTGAAAGGGCATCCGAATGATTCTCG had a PBM binding z-score of 0.69.
In turn, CGAACTAGGTCGTTGACAGGACAGTGAATAGTAA gave a PBM binding z-score of 0.171.
Turning to TCATATAGGTAACAGGTGAAAGTCGGTGTGGTAA, the PBM binding z-score worked out at 1.24.
Consider AGAATGAGGTTACCAAAGATCAGGGACACGCTTG, for which the PBM binding z-score amounted to 3.01.
Still for that read-out and setting: for CGAACTAGGTCAAGGACAGTGCATCTCCGCACGC the value was 1.38; for CCTACTGGGCCATCTGGTCATTGATATCAACGTT, -0.0941; for CGTCCAAGGTCAAAGGAGGTCAGTGAAGACAGAT, 5.88.
In turn, ACTAGCAGGCCAAGTTTGGGTGACTCAAACAAAG gave a PBM binding z-score of -0.554.
As to CAAACTAGGTCACCGGAAGGTCAAAATCCGCATG, the PBM binding z-score is 5.33.
In the case of CCTGCTAGGTCAATGGTCAACTAAAGCAGCTCGC, the PBM binding z-score was determined as 1.83.
Consider CCAGACAGGTGAGAAGGTATCTCAGCCTCGATTA, for which the PBM binding z-score is -0.418.
The sequence TCTAGCAAGCCAGAGGGTCACTCAAGAGGTACGG gave a PBM binding z-score of 1.04.
CGTCCAAGGTCAGAGAGCTCAGTGAATGCCGAGT: the PBM binding z-score came out at 1.84.
CGTCCAAGGTCAAGGTCAGCGAAAGAGACTCGAA showed a PBM binding z-score of 4.65.
As for CCTACTCGGCCATTCAGAGGTCATTGATCATATG, the PBM binding z-score turned out to be 4.25.
Regarding TCGAATAGGTTACCAATGGGGCATTCAGCTTTCT, the PBM binding z-score turned out to be 2.
ATCGAGAGGTCGAAGGTGAGTATACCCACCCGAA had a PBM binding z-score of 1.74.
CCTTGCAGGCCAGGGTCACTCAAGCATTTCGCTT registered a PBM binding z-score of 1.99.
Regarding TCGCGTAGGTTAGTCGGGGCATTCAGCCAACATA, the PBM binding z-score is 0.83.
Regarding AGGATGAGGTTACCAAAGATCAGGGAAACGCTTG, the PBM binding z-score amounted to 3.17.
